The source made the active and inactive calls. Calls follow the shape of the dose curve; as a rule, active = well fitted curve in the direction sought with a large enough effect in the repeat runs; inconclusive = weak or mixed curves; inactive = flat fitted curve, though single readings scatter.
test: qHTS assay to test for compound auto fluorescence at 590 nm (red) in HepG2 cell free culture (AID 720684); conditions: cell-free medium autofluorescence, red 540/590 nm; series mostly up to 91.3 µM
Method in brief: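 Red fluorescence (540 nm excitation, 590 nm emission) was measured after compound transfer into cell-free MEM supplemented with 10% FBS. Values are equivalencies against Rose Bengal sodium.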

Row | SMILES | outcome
1 | O=C(N/N=C/c1ccc([N+](=O)[O-])o1)c1cc([N+](=O)[O-])cc([N+](=O)[O-])c1O | inactive
2 | C=CC(=O)OCC | inactive
3 | C=CCc1ccccc1O | inactive
4 | Nc1ccc2c(c1)Cc1ccccc1-2 | inactive
5 | C[C@H]1[C@@H]2Cc3ccc(O)cc3[C@@]1(C)CCN2C | inactive
6 | CCC(C)(C)c1ccc(O)c(C(C)(C)CC)c1 | inactive
7 | O=C(O)c1cc(I)cc(I)c1I | inactive
8 | CCCCCBr | inactive
9 | O=C(O)C(O)C(O)C(=O)O (configuration not stated) | inactive
10 | Cc1ncc(C[n+]2csc(CCO)c2C)c(N)n1 | inactive
11 | C[CH2][Hg][S]c1ccccc1C(=O)O | inactive
12 | O=P(OCC(Br)CBr)(OCC(Br)CBr)OCC(Br)CBr (configuration not stated) | inactive
13 | O=[N+]([O-])O[C@H]1CO[C@H]2[C@@H]1OC[C@H]2O[N+](=O)[O-] | inactive
14 | CC1(C)[C@H](C(=O)O[C@H](C#N)c2cccc(Oc3ccccc3)c2)[C@@H]1C=C(Br)Br | inactive
15 | C[N+]1(CCC(C(N)=O)(c2ccccc2)c2ccccc2)CCCCC1 | inactive
16 | COP(=O)(OC)OC(Br)C(Cl)(Cl)Br (configuration not stated) | inactive
17 | Nc1cccc2ccccc12 | inactive
18 | CCC1(CC)C(=O)NC(=O)NC1=O | inactive
19 | CC(C)(C)N(NC(=O)c1ccc(Cl)cc1)C(=O)c1ccccc1 | inactive
20 | CC(=O)NNc1ccccc1 | inactive
21 | c1ccc2sc(SNC3CCCCC3)nc2c1 | inactive
22 | CCC1CCC(=O)O1 (configuration not stated) | inactive
23 | O=C(O)CCCOc1ccc(Cl)cc1Cl | inactive
24 | O=[N+]([O-])c1cc(Cl)c(Cl)cc1Cl | inactive
25 | Nc1ccccc1C(=O)OCCc1ccccc1 | inactive
26 | CC(C)(C)CC(C)(C)c1ccc(O)cc1 | inactive
27 | CC(=O)OC(c1ccccc1)C(Cl)(Cl)Cl (configuration not stated) | inactive

test: qHTS assay to test for compound auto fluorescence at 460 nm (blue) in HepG2 cell free culture (AID 720685); conditions: Cell-free culture medium, blue autofluorescence 405/460 nm; series mostly up to 91.3 µM
Method in brief: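 Compound (23 nL) or DMSO pinned into cell-free MEM with 10% FBS; blue fluorescence read at 405/460 nm excitation/emission, expressed as auto-fluorescence equivalency to triamterene.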

Row | SMILES | outcome
28 | O=C(N/N=C/c1ccc([N+](=O)[O-])o1)c1cc([N+](=O)[O-])cc([N+](=O)[O-])c1O | inactive
29 | C=CC(=O)OCC | inactive
30 | C=CCc1ccccc1O | inactive
31 | C[C@H]1[C@@H]2Cc3ccc(O)cc3[C@@]1(C)CCN2C | inactive
32 | O=C(O)c1cc(I)cc(I)c1I | inactive
33 | CCCCCBr | inactive
34 | O=S(=O)(Cl)Cl | inactive
35 | Cc1ncc(C[n+]2csc(CCO)c2C)c(N)n1 | inactive
36 | C[CH2][Hg][S]c1ccccc1C(=O)O | inactive
37 | O=P(OCC(Br)CBr)(OCC(Br)CBr)OCC(Br)CBr (configuration not stated) | inactive
38 | CCCCCCCCCCCC[N+](C)(C)CCOc1ccccc1 | inactive
39 | CCC1(CCC(C)C)C(=O)NC(=O)NC1=O | inactive
40 | [Cl-].[Cl-].[Hg+2] | inactive
41 | CC1(C)[C@H](C(=O)O[C@H](C#N)c2cccc(Oc3ccccc3)c2)[C@@H]1C=C(Br)Br | inactive
42 | OC[P+](CO)(CO)CO | inactive
43 | C[N+]1(CCC(C(N)=O)(c2ccccc2)c2ccccc2)CCCCC1 | inactive
44 | O=C(Cc1ccccc1)c1ccccc1 | inactive
45 | CCC1(CC)C(=O)NC(=O)NC1=O | inactive
46 | CC(C)(C)N(NC(=O)c1ccc(Cl)cc1)C(=O)c1ccccc1 | inactive
47 | CC(=O)NNc1ccccc1 | inactive
48 | c1ccc2sc(SNC3CCCCC3)nc2c1 | inactive
49 | CCC1CCC(=O)O1 (configuration not stated) | inactive
50 | Nc1ccccc1C(=O)OCCc1ccccc1 | inactive
51 | CN1C(=O)CN=C(c2ccccc2)c2cc([N+](=O)[O-])ccc21 | inactive
52 | NC(=S)c1c(Cl)cccc1Cl | inactive
53 | CC(=O)OC(c1ccccc1)C(Cl)(Cl)Cl (configuration not stated) | inactive

test: qHTS assay to test for compound auto fluorescence at 535 nm (green) in HepG2 cell free culture (AID 720686); conditions: Cell-free medium, green autofluorescence 485/535 nm; series mostly up to 91.3 µM

Row | SMILES | outcome
54 | C=CC(=O)OCC | inactive
55 | C=CCc1ccccc1O | inactive
56 | Nc1ccc2c(c1)Cc1ccccc1-2 | inactive
57 | C[C@H]1[C@@H]2Cc3ccc(O)cc3[C@@]1(C)CCN2C | inactive
58 | O=C(O)c1cc(I)cc(I)c1I | inactive
59 | CCCCCBr | inactive
60 | O=C(O)C(O)C(O)C(=O)O (configuration not stated) | inactive
61 | Cc1ncc(C[n+]2csc(CCO)c2C)c(N)n1 | inactive
62 | C[CH2][Hg][S]c1ccccc1C(=O)O | inactive
63 | O=P(OCC(Br)CBr)(OCC(Br)CBr)OCC(Br)CBr (configuration not stated) | inactive
64 | CCC1(CCC(C)C)C(=O)NC(=O)NC1=O | inactive
65 | O=[N+]([O-])O[C@H]1CO[C@H]2[C@@H]1OC[C@H]2O[N+](=O)[O-] | inactive
66 | CCC(C)Cl (configuration not stated) | inactive
67 | [Cl-].[Cl-].[Hg+2] | inactive
68 | CC1(C)[C@H](C(=O)O[C@H](C#N)c2cccc(Oc3ccccc3)c2)[C@@H]1C=C(Br)Br | inactive
69 | OC[P+](CO)(CO)CO | inactive
70 | O=C(O)c1cc(Cl)ccc1Cl | inactive
71 | C[N+]1(CCC(C(N)=O)(c2ccccc2)c2ccccc2)CCCCC1 | inactive
72 | COP(=O)(OC)OC(Br)C(Cl)(Cl)Br (configuration not stated) | inactive
73 | CCC1(CC)C(=O)NC(=O)NC1=O | inactive
74 | CC(C)(C)N(NC(=O)c1ccc(Cl)cc1)C(=O)c1ccccc1 | inactive
75 | CC(=O)NNc1ccccc1 | inactive
76 | c1ccc2sc(SNC3CCCCC3)nc2c1 | inactive
77 | CCC1CCC(=O)O1 (configuration not stated) | inactive
78 | O=C(O)CCCOc1ccc(Cl)cc1Cl | inactive
79 | O=[N+]([O-])c1cc(Cl)c(Cl)cc1Cl | inactive
80 | Nc1ccccc1C(=O)OCCc1ccccc1 | inactive
81 | CC(C)(C)CC(C)(C)c1ccc(O)cc1 | inactive
82 | CN1C(=O)CN=C(c2ccccc2)c2cc([N+](=O)[O-])ccc21 | inactive

— PubChem BioAssay (Tox21)
